Assay results published in the supplement of paper PMC9023506.
Counter-ions that a name gives are not always drawn.

How the values were obtained:
Details in all cases: 10 µM; exposure time: 3 h pre-incubation + 3 h imaging
[1] = tested on: Danio rerio larvae (5 dpf); assay: activity during period 15 (no stimuli), difference vs DMSO (percentage points (treated minus DMSO)); higher = more of the behaviour than the DMSO vehicle control
Procedure, shortened: (§1)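 Library drugs were diluted 1000× from DMSO stocks into egg water to reach 10 µM and applied to 5-dpf wild-type zebrafish larvae in 96-well ProxiPlates, 48 larvae per drug. The larvae stayed exposed for 3 h before imaging and for the 3 h of imaging at 28.5 °C. Behaviour scores, given in percentage points, are the treated mean minus the vehicle mean for movement and upper-half location.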

[2] = tested on: Danio rerio larvae (5 dpf); assay: activity during first hour (no stimuli), difference vs DMSO (percentage points (treated minus DMSO)); higher = more of the behaviour than the DMSO vehicle control
Procedure, shortened: as §1

[3] = tested on: Danio rerio larvae (5 dpf); assay: optomotor response to blue moving lines, difference vs DMSO (percentage points (treated minus DMSO)); higher = more of the behaviour than the DMSO vehicle control
Procedure, shortened: as §1

[4] = tested on: Danio rerio larvae (5 dpf); assay: optomotor response to fast red moving lines, difference vs DMSO (percentage points (treated minus DMSO)); higher = more of the behaviour than the DMSO vehicle control
Procedure, shortened: as §1

[5] = tested on: Danio rerio larvae (5 dpf); assay: habituation to 1-s acoustic pulses, difference vs DMSO (percentage points (treated minus DMSO)); higher = more of the behaviour than the DMSO vehicle control
Procedure, shortened: as §1

[6] = tested on: Danio rerio larvae (5 dpf); assay: optomotor response to red moving lines, difference vs DMSO (percentage points (treated minus DMSO)); higher = more of the behaviour than the DMSO vehicle control
Procedure, shortened: as §1

[7] = tested on: Danio rerio larvae (5 dpf); assay: startle response to 20-s acoustic pulses, difference vs DMSO (percentage points (treated minus DMSO)); higher = more of the behaviour than the DMSO vehicle control
Procedure, shortened: as §1

[8] = tested on: Danio rerio larvae (5 dpf); assay: excitability to 1-s acoustic pulses, difference vs DMSO (percentage points (treated minus DMSO)); higher = more of the behaviour than the DMSO vehicle control
Procedure, shortened: as §1

[9] = tested on: Danio rerio larvae (5 dpf); assay: optomotor response to green moving lines, difference vs DMSO (percentage points (treated minus DMSO)); higher = more of the behaviour than the DMSO vehicle control
Procedure, shortened: as §1

COC(c1ccccc1)(c1ccccc1)[C@H](Oc1nc(C)cc(C)n1)C(=O)O [Ambrisentan]
activity during period 15 [1]: -4.72
activity during first hour [2]: 1.9
optomotor response to blue moving lines [3]: -7.26
optomotor response [4]: -12.3

COCCCOc1cc(C[C@@H](C[C@H](N)[C@@H](O)C[C@H](C(=O)NCC(C)(C)C(N)=O)C(C)C)C(C)C)ccc1OC [Aliskiren hemifumarate]
habituation to 1-s acoustic pulses [5]: 7.12
optomotor response to red moving lines [6]: 0.559
activity during period 15 [1]: -3.61
activity during first hour [2]: -4.92

Clc1ccccc1C(c1ccccc1)(c1ccccc1)n1ccnc1 [Clotrimazole]
activity during period 15 [1]: -30.5
activity during first hour [2]: -21.6
optomotor response to blue moving lines [3]: 14.5
optomotor response [4]: 17.9

NS(=O)(=O)c1cc(C(=O)O)c(NCc2ccco2)cc1Cl [Furosemide]
optomotor response to red moving lines [6]: 4.84
activity during first hour [2]: 5.98
startle response to 20-s acoustic pulses [7]: -4.02

N#Cc1ccc(C(c2ccc(C#N)cc2)n2cncn2)cc1 [Letrozole]
excitability to 1-s acoustic pulses [8]: -0.518
optomotor response to red moving lines [6]: -12.7
activity during first hour [2]: -3.63
optomotor response to blue moving lines [3]: 2.11
optomotor response to green moving lines [9]: 6.3
startle response to 20-s acoustic pulses [7]: 5.37

C=CC(=O)N1CCC[C@@H](n2nc(-c3ccc(Oc4ccccc4)cc3)c3c(N)ncnc32)C1 [Ibrutinib]
activity during period 15 [1]: -4.55
activity during first hour [2]: -6.62
optomotor response to blue moving lines [3]: 6.42

CN/C(=N\CCSCc1nc[nH]c1C)NC#N [Cimetidine]
optomotor response to red moving lines [6]: 5.88
activity during first hour [2]: 3.11
startle response to 20-s acoustic pulses [7]: 7.14
optomotor response [4]: -7.27

COc1cc(Nc2c(C#N)cnc3cc(OCCCN4CCN(C)CC4)c(OC)cc23)c(Cl)cc1Cl [Bosutinib]
activity during first hour [2]: -16.6

Cc1nc(-c2ccc(OCC(C)C)c(C#N)c2)sc1C(=O)O [Febuxostat]
activity during first hour [2]: -0.179
optomotor response to blue moving lines [3]: -7.14
optomotor response [4]: 8.02

CC[C@H]1OC(=O)[C@H](C)[C@@H](O[C@H]2C[C@@](C)(OC)[C@@H](O)[C@H](C)O2)[C@H](C)[C@@H](O[C@@H]2O[C@H](C)C[C@H](N(C)C)[C@H]2O)[C@](C)(O)C[C@@H](C)CN(C)[C@H](C)[C@@H](O)[C@]1(C)O [Azithromycin]
excitability to 1-s acoustic pulses [8]: 13
activity during first hour [2]: -12.2
optomotor response to blue moving lines [3]: -9.61
optomotor response [4]: -9.96

CCCCCOC(=O)Nc1nc(=O)n([C@@H]2O[C@H](C)[C@@H](O)[C@H]2O)cc1F [Capecitabine]
excitability to 1-s acoustic pulses [8]: 4.17
optomotor response to red moving lines [6]: 4.71
activity during first hour [2]: 6.31
optomotor response to blue moving lines [3]: 16.5
optomotor response to green moving lines [9]: 1.46

CC(C)OC(=O)C(C)(C)Oc1ccc(C(=O)c2ccc(Cl)cc2)cc1 [Fenofibrate]
activity during first hour [2]: 6.44
optomotor response to blue moving lines [3]: 12.7

Cc1cc2c(s1)Nc1ccccc1N=C2N1CCN(C)CC1 [Olanzapine]
habituation to 1-s acoustic pulses [5]: 0.145
activity during period 15 [1]: 5.7
activity during first hour [2]: 8.05
optomotor response to blue moving lines [3]: 16

CC(C)[C@H]1CC[C@H](C(=O)N[C@H](Cc2ccccc2)C(=O)O)CC1 [Nateglinide]
excitability to 1-s acoustic pulses [8]: 1.64
activity during first hour [2]: 4.52
optomotor response to blue moving lines [3]: 11.9
optomotor response [4]: -0.789

O=C(c1ccc(OCCN2CCCCC2)cc1)c1c(-c2ccc(O)cc2)sc2cc(O)ccc12 [Raloxifene hydrochloride]
habituation to 1-s acoustic pulses [5]: 1.64
activity during first hour [2]: -5.98
optomotor response to blue moving lines [3]: -2.86
optomotor response to green moving lines [9]: -7.74
optomotor response [4]: -14.5

CCCCC1=NC2(CCCC2)C(=O)N1Cc1ccc(-c2ccccc2-c2nnn[nH]2)cc1 [Irbesartan]
habituation to 1-s acoustic pulses [5]: 1.51
optomotor response to red moving lines [6]: -7.57
activity during period 15 [1]: 5.68
activity during first hour [2]: 3.29
optomotor response [4]: -14.6

Cc1ccc(N(CC2=NCCN2)c2cccc(O)c2)cc1 [Phentolamine Mesylate]
excitability to 1-s acoustic pulses [8]: 15.7
optomotor response to red moving lines [6]: 14.5
activity during first hour [2]: 9.58
optomotor response to blue moving lines [3]: 16.3
optomotor response to green moving lines [9]: 5.31
optomotor response [4]: 7.53

COc1cc2ncnc(Nc3ccc(F)c(Cl)c3)c2cc1OCCCN1CCOCC1 [Iressa]
activity during first hour [2]: -5.98

CN(C)CCc1c[nH]c2ccc(Cn3cncn3)cc12 [Rizatriptan benzoate]
habituation to 1-s acoustic pulses [5]: -2.41
optomotor response to red moving lines [6]: 14.6
activity during first hour [2]: -2.37

OC(c1cc(C(F)(F)F)nc2c(C(F)(F)F)cccc12)C1CCCCN1 (stereo unspecified) [Mefloquine hydrochloride]
optomotor response to red moving lines [6]: 8.36
activity during first hour [2]: -1.64
startle response to 20-s acoustic pulses [7]: -13.3
optomotor response [4]: -3.95

Cc1ccccc1C(=O)Nc1ccc(C(=O)N2CCCC(O)c3cc(Cl)ccc32)c(C)c1 (stereo unspecified) [Tolvaptan]
habituation to 1-s acoustic pulses [5]: 1.17
activity during period 15 [1]: -8.09
activity during first hour [2]: 1.26
optomotor response to blue moving lines [3]: -0.344
startle response to 20-s acoustic pulses [7]: 3.71

C[C@@H]1C[C@H]2[C@@H]3CCC4=CC(=O)C=C[C@]4(C)[C@@]3(F)[C@@H](O)C[C@]2(C)[C@@]1(O)C(=O)CO [Dexamethasone]
excitability to 1-s acoustic pulses [8]: -5.75
activity during period 15 [1]: 2.91
activity during first hour [2]: 15
optomotor response to blue moving lines [3]: 2.76

Cc1nc(Nc2ncc(C(=O)Nc3c(C)cccc3Cl)s2)cc(N2CCN(CCO)CC2)n1 [Dasatinib]
excitability to 1-s acoustic pulses [8]: 16.9
activity during period 15 [1]: -15.1
activity during first hour [2]: -11.4
optomotor response to blue moving lines [3]: -13.1
optomotor response [4]: -12.1

CC(=O)NC[C@H]1CN(c2ccc(N3CCOCC3)c(F)c2)C(=O)O1 [Linezolid]
habituation to 1-s acoustic pulses [5]: -2.78
optomotor response to red moving lines [6]: 4.59
activity during first hour [2]: 3.81
optomotor response to blue moving lines [3]: -4.03

COc1cccc2c1C(=O)c1c(O)c3c(c(O)c1C2=O)C[C@@](O)(C(=O)CO)C[C@@H]3O[C@H]1C[C@H](N)[C@H](O)[C@H](C)O1 [Doxorubicin hydrochloride]
excitability to 1-s acoustic pulses [8]: 13.8
optomotor response to red moving lines [6]: -1.73
activity during first hour [2]: -5.82

CCN(CC)CCNC(=O)c1c(C)[nH]c(/C=C2\C(=O)Nc3ccc(F)cc32)c1C [Sunitinib malate]
habituation to 1-s acoustic pulses [5]: 4.25
excitability to 1-s acoustic pulses [8]: 14.4
optomotor response to red moving lines [6]: -0.697
activity during first hour [2]: -14.4
optomotor response to blue moving lines [3]: -5.69
